# According to ChEMBL document CHEMBL1961873, “Compounds: GSK PKIS; Assays: Nanosyn kinase panel” (2012):
# Tests used:
# [1] = target: Protein kinase C gamma type (Homo sapiens) (UniProt P05129); details: at 1 µM;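 further: each value is an averaged percent inhibition of the enzyme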
# [2] = target: T1, Protein kinase C iota type (Homo sapiens) (UniProt P41743); details: at 0.1 µM
# T1 sequence (whole entry): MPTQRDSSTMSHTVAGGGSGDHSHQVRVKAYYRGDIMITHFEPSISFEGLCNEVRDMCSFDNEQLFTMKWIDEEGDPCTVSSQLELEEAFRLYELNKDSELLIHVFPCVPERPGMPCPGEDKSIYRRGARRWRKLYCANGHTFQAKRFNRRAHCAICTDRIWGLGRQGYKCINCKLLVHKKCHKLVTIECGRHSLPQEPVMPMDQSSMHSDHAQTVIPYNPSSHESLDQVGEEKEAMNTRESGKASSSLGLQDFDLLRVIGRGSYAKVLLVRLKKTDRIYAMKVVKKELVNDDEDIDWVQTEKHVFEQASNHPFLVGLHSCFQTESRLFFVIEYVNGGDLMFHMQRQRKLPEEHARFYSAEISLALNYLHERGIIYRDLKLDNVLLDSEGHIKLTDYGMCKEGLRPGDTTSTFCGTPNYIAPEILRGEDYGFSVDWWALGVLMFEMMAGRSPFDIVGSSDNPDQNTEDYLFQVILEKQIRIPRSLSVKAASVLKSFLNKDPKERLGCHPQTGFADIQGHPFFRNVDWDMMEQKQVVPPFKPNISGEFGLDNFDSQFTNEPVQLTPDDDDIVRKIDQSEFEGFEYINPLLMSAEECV
# [3] = target: T1, Protein kinase C iota type (Homo sapiens); details: at 1 µM
# [4] = target: Protein kinase C theta type (Homo sapiens) (UniProt Q04759); details: at 0.1 µM
# [5] = target: Protein kinase C theta type (Homo sapiens) (UniProt Q04759); details: at 1 µM
# [6] = target: Protein kinase C beta type (Homo sapiens) (UniProt P05771); details: at 0.1 µM
# [7] = target: Protein kinase C beta type (Homo sapiens) (UniProt P05771); details: at 1 µM
# [8] = target: T2, Serine/threonine-protein kinase D1 (Homo sapiens) (UniProt Q15139); details: at 0.1 µM
# T2 sequence (whole entry): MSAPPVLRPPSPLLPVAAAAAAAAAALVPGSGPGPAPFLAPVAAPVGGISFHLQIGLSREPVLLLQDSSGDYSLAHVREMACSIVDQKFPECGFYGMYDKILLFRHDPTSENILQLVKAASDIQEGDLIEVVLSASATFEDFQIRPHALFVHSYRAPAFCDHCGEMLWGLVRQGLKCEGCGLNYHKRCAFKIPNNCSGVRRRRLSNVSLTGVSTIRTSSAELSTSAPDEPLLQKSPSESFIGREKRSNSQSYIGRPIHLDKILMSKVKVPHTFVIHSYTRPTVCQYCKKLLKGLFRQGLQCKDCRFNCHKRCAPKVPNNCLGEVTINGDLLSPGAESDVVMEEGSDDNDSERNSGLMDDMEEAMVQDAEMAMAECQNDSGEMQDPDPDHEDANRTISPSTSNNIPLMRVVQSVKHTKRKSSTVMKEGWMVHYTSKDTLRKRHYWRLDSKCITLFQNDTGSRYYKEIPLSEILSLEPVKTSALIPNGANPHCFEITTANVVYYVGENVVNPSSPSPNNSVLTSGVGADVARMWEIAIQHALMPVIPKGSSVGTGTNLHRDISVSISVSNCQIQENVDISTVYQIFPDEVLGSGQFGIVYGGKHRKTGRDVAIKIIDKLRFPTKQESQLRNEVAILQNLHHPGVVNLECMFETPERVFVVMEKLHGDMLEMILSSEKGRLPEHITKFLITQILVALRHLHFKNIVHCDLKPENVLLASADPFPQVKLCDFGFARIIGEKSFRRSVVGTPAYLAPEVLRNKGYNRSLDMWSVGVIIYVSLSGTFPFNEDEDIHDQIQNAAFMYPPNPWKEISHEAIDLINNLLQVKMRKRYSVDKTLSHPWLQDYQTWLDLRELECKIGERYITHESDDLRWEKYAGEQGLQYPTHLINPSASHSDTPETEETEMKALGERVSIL
# [9] = target: T2, Serine/threonine-protein kinase D1 (Homo sapiens); details: at 1 µM
# [10] = target: T3, Serine/threonine-protein kinase D2 (Homo sapiens) (UniProt Q9BZL6); details: at 0.1 µM
# T3 sequence (whole entry): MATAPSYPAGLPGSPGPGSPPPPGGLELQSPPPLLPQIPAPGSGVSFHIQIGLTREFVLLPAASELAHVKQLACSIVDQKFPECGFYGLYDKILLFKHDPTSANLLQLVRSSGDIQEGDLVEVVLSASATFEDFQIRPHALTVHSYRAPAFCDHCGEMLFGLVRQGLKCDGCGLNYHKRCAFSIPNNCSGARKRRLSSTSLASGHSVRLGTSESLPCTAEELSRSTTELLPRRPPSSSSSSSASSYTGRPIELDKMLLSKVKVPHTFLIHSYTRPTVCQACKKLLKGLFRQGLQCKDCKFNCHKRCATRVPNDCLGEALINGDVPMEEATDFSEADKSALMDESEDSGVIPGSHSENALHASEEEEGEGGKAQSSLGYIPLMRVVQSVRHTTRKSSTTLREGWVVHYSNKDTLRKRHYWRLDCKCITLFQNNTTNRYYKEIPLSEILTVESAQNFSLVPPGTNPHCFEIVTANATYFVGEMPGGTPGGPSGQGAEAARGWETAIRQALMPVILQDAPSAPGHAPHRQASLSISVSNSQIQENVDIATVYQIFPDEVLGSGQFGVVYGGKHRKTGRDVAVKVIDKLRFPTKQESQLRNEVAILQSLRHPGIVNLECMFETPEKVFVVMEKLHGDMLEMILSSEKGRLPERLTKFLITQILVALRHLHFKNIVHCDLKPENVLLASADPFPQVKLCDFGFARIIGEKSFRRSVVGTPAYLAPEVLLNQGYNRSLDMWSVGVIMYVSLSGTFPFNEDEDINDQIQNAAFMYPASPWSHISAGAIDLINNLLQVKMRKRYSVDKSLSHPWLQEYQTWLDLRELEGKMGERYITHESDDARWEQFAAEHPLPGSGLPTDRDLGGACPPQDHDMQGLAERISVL
# [11] = target: T3, Serine/threonine-protein kinase D2 (Homo sapiens); details: at 1 µM
# [12] = target: T4, Serine/threonine-protein kinase D3 (Homo sapiens) (UniProt O94806); details: at 0.1 µM
# T4 sequence (whole entry): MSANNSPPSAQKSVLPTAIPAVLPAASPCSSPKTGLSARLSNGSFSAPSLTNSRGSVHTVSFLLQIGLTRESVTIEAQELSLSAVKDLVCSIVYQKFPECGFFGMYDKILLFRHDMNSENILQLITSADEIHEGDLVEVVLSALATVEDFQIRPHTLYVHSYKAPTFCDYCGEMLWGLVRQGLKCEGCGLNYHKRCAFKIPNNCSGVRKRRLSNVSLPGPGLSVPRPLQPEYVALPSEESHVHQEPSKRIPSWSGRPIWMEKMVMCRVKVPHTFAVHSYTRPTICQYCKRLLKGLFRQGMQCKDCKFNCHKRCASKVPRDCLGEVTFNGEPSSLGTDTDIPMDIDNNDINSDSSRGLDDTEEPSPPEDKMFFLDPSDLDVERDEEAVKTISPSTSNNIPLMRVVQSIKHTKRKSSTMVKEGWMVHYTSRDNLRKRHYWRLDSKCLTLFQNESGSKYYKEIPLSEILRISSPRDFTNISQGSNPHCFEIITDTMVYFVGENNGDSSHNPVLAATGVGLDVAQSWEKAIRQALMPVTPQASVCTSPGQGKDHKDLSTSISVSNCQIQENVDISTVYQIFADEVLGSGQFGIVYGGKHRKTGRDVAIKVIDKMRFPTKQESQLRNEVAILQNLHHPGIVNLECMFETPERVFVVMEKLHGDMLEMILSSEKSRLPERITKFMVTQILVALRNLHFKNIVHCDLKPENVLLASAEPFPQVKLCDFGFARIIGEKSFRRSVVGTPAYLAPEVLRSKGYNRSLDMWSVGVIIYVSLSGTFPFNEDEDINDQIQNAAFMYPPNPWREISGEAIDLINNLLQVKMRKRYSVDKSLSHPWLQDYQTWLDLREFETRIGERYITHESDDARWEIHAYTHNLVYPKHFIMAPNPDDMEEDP
# [13] = target: T4, Serine/threonine-protein kinase D3 (Homo sapiens); details: at 1 µM
# [14] = target: T5, cGMP-dependent protein kinase 1 (Homo sapiens) (UniProt Q13976); details: at 0.1 µM
# T5 sequence (whole entry): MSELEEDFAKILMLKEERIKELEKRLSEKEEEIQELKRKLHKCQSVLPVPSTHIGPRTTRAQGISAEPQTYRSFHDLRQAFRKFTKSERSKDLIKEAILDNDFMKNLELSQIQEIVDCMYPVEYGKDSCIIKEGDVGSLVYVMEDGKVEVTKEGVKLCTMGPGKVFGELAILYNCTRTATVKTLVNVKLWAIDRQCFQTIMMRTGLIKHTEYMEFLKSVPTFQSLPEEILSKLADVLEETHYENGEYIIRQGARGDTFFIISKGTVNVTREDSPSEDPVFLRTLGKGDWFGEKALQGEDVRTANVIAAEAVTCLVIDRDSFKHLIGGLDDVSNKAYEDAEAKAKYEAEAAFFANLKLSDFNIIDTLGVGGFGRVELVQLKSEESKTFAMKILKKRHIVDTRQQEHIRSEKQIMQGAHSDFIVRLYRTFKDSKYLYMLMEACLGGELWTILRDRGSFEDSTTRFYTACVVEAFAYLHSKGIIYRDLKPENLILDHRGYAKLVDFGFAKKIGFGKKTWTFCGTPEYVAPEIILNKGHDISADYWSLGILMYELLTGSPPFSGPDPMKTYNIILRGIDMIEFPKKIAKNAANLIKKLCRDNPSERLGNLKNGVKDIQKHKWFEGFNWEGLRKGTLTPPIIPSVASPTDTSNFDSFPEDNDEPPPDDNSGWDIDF
# [15] = target: T5, cGMP-dependent protein kinase 1 (Homo sapiens); details: at 1 µM
# [16] = target: T6, cGMP-dependent protein kinase 2 (Homo sapiens) (UniProt Q13237); details: at 0.1 µM
# T6 sequence (whole entry): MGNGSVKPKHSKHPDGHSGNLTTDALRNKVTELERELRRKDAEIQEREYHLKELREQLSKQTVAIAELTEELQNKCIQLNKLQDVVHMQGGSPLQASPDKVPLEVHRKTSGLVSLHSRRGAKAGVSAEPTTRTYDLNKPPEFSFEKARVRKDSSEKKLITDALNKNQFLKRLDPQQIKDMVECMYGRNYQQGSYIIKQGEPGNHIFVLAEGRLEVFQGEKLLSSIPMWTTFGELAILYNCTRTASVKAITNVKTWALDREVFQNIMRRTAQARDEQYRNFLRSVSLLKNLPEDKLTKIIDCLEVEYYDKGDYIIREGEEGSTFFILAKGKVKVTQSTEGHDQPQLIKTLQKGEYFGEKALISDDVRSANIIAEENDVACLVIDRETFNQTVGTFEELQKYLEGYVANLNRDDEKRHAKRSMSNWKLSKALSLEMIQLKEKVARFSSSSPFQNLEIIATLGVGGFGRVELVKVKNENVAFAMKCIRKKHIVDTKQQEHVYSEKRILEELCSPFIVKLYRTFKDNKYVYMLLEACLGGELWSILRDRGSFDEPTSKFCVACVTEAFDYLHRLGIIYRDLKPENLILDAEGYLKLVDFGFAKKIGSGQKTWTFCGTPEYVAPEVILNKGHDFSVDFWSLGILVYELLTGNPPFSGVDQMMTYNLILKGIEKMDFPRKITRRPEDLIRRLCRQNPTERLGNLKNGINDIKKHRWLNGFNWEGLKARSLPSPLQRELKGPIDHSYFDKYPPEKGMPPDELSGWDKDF
# [17] = target: T6, cGMP-dependent protein kinase 2 (Homo sapiens); details: at 1 µM
# [18] = target: T7, cAMP-dependent protein kinase catalytic subunit PRKX (Homo sapiens) (UniProt P51817); details: at 0.1 µM
# T7 sequence (whole entry): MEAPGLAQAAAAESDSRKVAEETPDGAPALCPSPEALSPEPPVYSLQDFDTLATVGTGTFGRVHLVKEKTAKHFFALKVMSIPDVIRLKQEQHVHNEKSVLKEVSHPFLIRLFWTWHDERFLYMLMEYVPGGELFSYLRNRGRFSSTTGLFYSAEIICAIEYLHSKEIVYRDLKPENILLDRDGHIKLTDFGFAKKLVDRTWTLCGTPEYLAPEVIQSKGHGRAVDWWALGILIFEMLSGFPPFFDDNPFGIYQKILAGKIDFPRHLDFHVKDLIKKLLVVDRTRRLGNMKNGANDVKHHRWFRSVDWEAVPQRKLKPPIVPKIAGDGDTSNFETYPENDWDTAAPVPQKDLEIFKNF
# [19] = target: T7, cAMP-dependent protein kinase catalytic subunit PRKX (Homo sapiens); details: at 1 µM
# [20] = target: Rho-associated protein kinase 1 (Homo sapiens) (UniProt Q13464); details: at 0.1 µM;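 further: values are mean percent inhibition of ROCK1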
# Sequence of Rho-associated protein kinase 1 (Homo sapiens) (Q13464 2-1354 limits assumed): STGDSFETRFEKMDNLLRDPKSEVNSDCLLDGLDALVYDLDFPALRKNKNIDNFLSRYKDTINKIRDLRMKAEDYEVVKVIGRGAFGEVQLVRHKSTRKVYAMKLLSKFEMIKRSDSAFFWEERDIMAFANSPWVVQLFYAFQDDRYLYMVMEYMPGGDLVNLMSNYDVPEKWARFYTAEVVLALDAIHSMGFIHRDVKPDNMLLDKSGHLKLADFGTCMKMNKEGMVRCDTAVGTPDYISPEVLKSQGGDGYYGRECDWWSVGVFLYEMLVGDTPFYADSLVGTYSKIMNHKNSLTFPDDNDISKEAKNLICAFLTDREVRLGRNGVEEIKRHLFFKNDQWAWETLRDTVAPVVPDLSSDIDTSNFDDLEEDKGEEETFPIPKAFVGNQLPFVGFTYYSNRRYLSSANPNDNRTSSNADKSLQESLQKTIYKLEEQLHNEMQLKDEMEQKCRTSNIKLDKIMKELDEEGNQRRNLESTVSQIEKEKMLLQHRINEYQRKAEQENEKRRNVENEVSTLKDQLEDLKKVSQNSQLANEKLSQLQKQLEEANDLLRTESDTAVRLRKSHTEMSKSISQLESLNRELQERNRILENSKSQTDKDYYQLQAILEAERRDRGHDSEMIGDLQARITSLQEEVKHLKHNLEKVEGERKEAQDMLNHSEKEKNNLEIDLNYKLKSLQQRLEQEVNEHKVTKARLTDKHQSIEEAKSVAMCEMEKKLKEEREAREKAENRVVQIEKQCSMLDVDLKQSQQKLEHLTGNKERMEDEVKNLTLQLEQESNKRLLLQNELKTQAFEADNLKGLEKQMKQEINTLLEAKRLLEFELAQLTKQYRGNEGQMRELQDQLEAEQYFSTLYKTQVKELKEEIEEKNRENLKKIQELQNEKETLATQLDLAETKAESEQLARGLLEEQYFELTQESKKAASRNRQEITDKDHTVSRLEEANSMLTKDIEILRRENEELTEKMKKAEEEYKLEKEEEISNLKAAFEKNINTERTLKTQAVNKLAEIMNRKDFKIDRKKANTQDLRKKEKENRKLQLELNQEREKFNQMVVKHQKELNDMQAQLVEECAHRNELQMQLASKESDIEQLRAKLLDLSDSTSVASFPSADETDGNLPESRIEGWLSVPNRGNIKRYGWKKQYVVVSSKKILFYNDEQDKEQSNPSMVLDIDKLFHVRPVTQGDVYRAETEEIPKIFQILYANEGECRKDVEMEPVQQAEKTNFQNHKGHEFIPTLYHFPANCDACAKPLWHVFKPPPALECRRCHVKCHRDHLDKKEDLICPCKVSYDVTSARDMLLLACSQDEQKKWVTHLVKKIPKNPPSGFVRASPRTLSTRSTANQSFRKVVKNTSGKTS
# Sequence of Protein kinase C beta type (Homo sapiens) (P05771 2-671 limits assumed): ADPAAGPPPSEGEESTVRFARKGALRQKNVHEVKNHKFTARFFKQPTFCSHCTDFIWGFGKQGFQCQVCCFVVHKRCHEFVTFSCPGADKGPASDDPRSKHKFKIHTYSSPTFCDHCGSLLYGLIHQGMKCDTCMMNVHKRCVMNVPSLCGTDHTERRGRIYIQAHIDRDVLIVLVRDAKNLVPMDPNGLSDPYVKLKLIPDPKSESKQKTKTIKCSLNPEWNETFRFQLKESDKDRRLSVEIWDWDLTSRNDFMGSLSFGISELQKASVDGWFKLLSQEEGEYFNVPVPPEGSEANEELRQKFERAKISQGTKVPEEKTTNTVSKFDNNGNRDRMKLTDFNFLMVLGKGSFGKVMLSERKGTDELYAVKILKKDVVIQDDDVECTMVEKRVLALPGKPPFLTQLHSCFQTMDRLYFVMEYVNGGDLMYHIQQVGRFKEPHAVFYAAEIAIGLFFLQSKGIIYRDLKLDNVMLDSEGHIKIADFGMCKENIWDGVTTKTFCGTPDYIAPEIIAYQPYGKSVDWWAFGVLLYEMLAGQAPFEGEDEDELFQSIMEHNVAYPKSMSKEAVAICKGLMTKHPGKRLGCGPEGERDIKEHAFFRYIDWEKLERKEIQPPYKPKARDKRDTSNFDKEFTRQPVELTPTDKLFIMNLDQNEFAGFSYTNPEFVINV
# Sequence of Protein kinase C theta type (Homo sapiens) (Q04759 whole entry, looked up): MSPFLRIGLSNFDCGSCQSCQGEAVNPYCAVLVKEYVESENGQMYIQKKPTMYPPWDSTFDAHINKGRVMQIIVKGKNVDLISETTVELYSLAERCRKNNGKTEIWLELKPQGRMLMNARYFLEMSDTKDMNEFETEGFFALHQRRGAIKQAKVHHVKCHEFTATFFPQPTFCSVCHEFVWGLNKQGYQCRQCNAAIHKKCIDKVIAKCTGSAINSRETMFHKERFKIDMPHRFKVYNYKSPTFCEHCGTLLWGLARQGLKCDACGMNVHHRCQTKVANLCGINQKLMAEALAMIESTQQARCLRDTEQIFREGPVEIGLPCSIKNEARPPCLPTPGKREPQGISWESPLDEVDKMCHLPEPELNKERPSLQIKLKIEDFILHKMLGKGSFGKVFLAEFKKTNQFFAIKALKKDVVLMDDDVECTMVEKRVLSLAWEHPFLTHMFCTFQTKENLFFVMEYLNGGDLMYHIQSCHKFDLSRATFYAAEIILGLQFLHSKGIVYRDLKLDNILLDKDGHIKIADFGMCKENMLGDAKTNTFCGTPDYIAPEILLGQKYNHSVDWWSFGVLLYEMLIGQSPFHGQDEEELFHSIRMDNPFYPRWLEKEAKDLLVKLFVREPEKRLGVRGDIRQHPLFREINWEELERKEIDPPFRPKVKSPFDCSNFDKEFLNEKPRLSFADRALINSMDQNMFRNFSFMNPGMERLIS
SMILES,inhibition [1],inhibition [2],inhibition [3],inhibition [4],inhibition [5],inhibition [6],inhibition [7],inhibition [8],inhibition [9],inhibition [10],inhibition [11],inhibition [12],inhibition [13],inhibition [14],inhibition [15],inhibition [16],inhibition [17],inhibition [18],inhibition [19],inhibition [20]
CCn1c(-c2nonc2N)nc2ccc(F)cc21,5.71%,2.23%,1.51%,4.58%,6.97%,1.15%,4.26%,4.58%,6.64%,5.68%,5.33%,6.8%,6.49%,3.97%,14.5%,8.14%,41.4%,3.36%,6.51%,2.21%
ON=C1CCc2cc(-c3nc(C4CCNCC4)[nH]c3-c3ccncc3)ccc21,-1.84%,-0.01%,4.71%,-0.55%,1.23%,0.45%,7.96%,0.36%,5.6%,1.54%,9.97%,1.39%,8.68%,-0.33%,1.76%,0.54%,2.55%,-0.73%,-2.69%,0.17%
CCCN1CCCC(c2ccc(Nc3nc(Nc4cc(F)ccc4C(N)=O)c4cc[nH]c4n3)c(OC)c2)C1 (stereo not given),22%,0.84%,2.93%,1.64%,4.89%,1.85%,5.27%,32.2%,79.5%,25.9%,81.1%,19.6%,72.7%,7.1%,32.9%,4.78%,26.3%,0.44%,0.52%,22.5%
NS(=O)(=O)c1ccc(Nc2cc(-c3cccc(O)c3)n[nH]2)cc1,5.97%,2.37%,3.83%,3.09%,3.2%,1.35%,3.75%,4.8%,11.4%,5.45%,7.41%,6.55%,8.42%,5.01%,5.23%,3.66%,5.03%,3.04%,2.25%,1.47%
